Screening results: PubChem BioAssay, National Center for Advancing Translational Sciences (NCATS)
L3MBTL1 block = inhibitors of human L3MBTL1; AlphaScreen L3MBTL1–H3K9me1 peptide binding; Q9Y468; Potency, µM (titrated, usually from 57.1 µM), without a hit: top-dose activity, negative = inhibition, hits mostly inhibitors; AID 485360; hit rate 0.66% among 230,000; further: nearly all actives have a fitted effect of over 60% in size
Target sequence (Q9Y468 whole entry, looked up): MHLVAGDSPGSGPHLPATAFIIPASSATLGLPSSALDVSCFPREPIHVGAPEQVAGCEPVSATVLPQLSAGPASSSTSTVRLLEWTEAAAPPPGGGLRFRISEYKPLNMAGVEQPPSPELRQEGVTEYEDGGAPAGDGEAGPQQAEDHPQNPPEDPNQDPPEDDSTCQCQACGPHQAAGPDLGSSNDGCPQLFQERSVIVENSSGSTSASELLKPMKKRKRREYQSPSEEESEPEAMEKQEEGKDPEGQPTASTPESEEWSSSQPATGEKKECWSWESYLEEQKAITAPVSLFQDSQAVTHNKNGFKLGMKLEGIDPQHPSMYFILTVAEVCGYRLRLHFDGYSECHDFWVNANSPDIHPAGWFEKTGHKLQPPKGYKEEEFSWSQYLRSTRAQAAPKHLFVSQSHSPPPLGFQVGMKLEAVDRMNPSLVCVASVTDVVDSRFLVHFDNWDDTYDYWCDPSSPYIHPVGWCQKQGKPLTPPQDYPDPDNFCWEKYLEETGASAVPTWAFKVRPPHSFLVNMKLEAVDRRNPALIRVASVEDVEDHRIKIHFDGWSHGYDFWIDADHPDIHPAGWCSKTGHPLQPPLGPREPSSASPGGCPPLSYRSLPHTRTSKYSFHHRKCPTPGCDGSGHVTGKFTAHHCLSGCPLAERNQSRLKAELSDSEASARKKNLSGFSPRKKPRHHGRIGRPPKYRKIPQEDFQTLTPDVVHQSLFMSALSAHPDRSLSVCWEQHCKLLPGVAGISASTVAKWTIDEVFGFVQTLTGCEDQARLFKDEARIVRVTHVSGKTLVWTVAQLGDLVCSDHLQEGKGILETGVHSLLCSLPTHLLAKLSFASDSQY
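L3MBTL1 (50 nM) pre-complexed 30 min with biotinylated H3(1-15)K9me1 peptide (75 nM), then compounds added for 30 min at room temperature; AlphaScreen streptavidin donor/nickel chelate acceptor beads (10 ug/mL final) read after 30 min dark incubation.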
WRN inhibitor = WRN helicase (human) inhibition | Q14191 | WRN helicase unwinding, fluorescent forked duplex, kinetic | Potency, µM (doses to about 114 µM), without a hit: top-dose activity change, negative = inhibition, hits mostly inhibitors | hit rate 0.46% among 360,000 | AID 651768; further: nearly all actives have a fitted effect of over 55% in size
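Primary qHTS, 1536-well format. 20 nM WRN + compound, 15 min RT; start with 100 nM forked fluorophore/quencher duplex, 2 mM ATP (final); kinetic read ex 525/em 598 nm.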
RECQ1 helicase = inhibitors of human RECQ1 DNA helicase; P46063; RECQ1 DNA unwinding, red fluorescence kinetic read; Potency, µM (series often up to 57.3 µM), inactives show at the highest dose activity, negative = inhibition, hits mostly inhibitors; hit rate 0.54% among 240,000; AID 2549;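 further: plate controls were vehicle for no effect and no enzyme for full effect; nearly all actives have a fitted effect of over 30% in size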
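50 nM RECQ1T1 preincubated 15 min with compound in Tris pH 8.0 buffer with MgCl2, DTT, Tween-20 and 2.5 ug/ml poly(dI-dC); started with 200 nM TAMRA/BHQ-2 forked duplex and 2 mM ATP. Unwinding read as fluorescence (525/598 nm), two reads 2 h apart.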
BLM inh = blocks DNA unwinding by human BLM helicase | P54132 | recombinant BLM DNA unwinding, fluorescence dequenching | Potency, µM (top dose mostly 56.1 µM), inactives show at the highest dose activity change, negative = inhibition, actives largely listed as inhibitors | hit rate 0.2% among 350,000 | AID 2528;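 further: plate controls were vehicle for no effect and no enzyme for full effect; nearly all actives have a fitted effect of over 35% in size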
FEN1 inhibitor = human FEN1 inhibition; hit rate 0.35% among 390,000; Potency, µM (doses to about 114 µM), for inactives: at the highest dose activity change, negative = inhibition, usual class: inhibitors; P39748; AID 588795; Recombinant FEN1 flap cleavage, fluorescence, 15 min; further: nearly all actives have a fitted effect of over 65% in size
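Nuclease activity of 10 nM FEN1 was measured after 15 min of room-temperature exposure to titrated compounds, by adding 50 nM flap substrate and reading plates at 0 and 15 min.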
* hit, by the source's call; i = inactive; ? = inconclusive; . = no result shown; ! = repeats disagree; [ ] = another dose, or the depositor's remark. An excerpt weighted towards active compounds, which were near 0.99% of everything screened. The call rests on the fitted dose curve; in most records, active means well fitted curve in the direction sought with a large enough effect; inconclusive means small, poorly fitted or top-dose-only effect, or another doubt; inactive means no such curve, though single readings can be large; an effect the other way counts as inactive or inconclusive. Unless noted, on the % scale 0 is the no-effect control and ±100 the full control effect; potency means the concentration at half of the fitted maximal effect.

SMILES | L3MBTL1 block | WRN inhibitor | RECQ1 helicase | BLM inh | FEN1 inhibitor
COC(=O)C1=C(c2ccc3ccccc3c2)C[C@@H]2CC[C@H]1N2C | 4.7% | 5.8% | . | . | 11.4%
CCCCn1c(NC(=O)c2ccc(Br)o2)c(C(=O)OCC)c2nc3ccccc3nc21 | -24.2% | ? | -0.6% | 22.4µM* | -15.7%
OC[C@H]1O[C@@H](n2cnc3cc(Cl)c(Cl)cc32)[C@H](O)[C@@H]1O | -7.1% | 2.6% | . | . | 0.0%
O=C(Cc1ccccc1)OCC(=O)N1CCN(S(=O)(=O)c2ccc(Cl)cc2)CC1 | 2.0% | -6.5% | . | . | -0.7%
Cc1ccccc1N1C(=O)NC(=O)/C(=C/c2ccc(N3CCOCC3)o2)C1=O | -13.8% | -7.5% | i | -1.0% | 3.4%
O=c1[nH]sc2cc(F)ccc12 | . | 31.6µM* | -2.2% | 2.9% | ?
CN(C)C1=C(C#N)C(c2ccccc2)=NP(N(C)C)(N(C)C)=N1 | 1.9% | 8.2% | -10.5% | -4.8% | -5.7%
CN1CCc2cc(O)cc3c2[C@H]1Cc1ccc(O)c(O)c1-3 | . | -34.6% | . | . | 79.4µM*!
CCN1CCC2(CC1)NC(CO)(CO)CO2 | 6.3% | -5.5% | -6.5% | -7.5% | 11.7%
CCOc1ccc(N2C(=O)NC(=O)/C(=C\c3ccccc3[N+](=O)[O-])C2=O)cc1 | -0.7% | -6.3% | -2.5% | -0.1% | -23.5%
CCOc1ccc(N2C(=O)/C(=C\c3cccs3)C(=O)NC2=S)cc1 | 25.1µM* | 39.8µM* | -21.4% | -3.9% | ?
CCOC(=O)COc1ccc(/C=C2\C(=O)NC(=S)N(c3ccc(OC)cc3)C2=O)cc1OC | . | -4.2% | . | -4.3% | -18.7%
CC(C)(C)n1cc(C(=O)c2ccc3ccccc3c2O)cn1 | . | -1.3% | -2.1% | -6.8% | -0.6%
COC(=O)C1=C(C(=O)OC)C2OC1c1cc3ccccc3cc12 | . | 39.8µM* | . | . | -29.6%
CCOC(=O)C1C2NC(=O)N(Cc3ccccc3)C1(C)Oc1c(OC)cccc12 (centres undefined) | 4.2% | -3.2% | i | -2.2% | 0.1%
CCCN1CCc2cc(O)cc3c2[C@H]1Cc1ccc(O)c(O)c1-3 | . | -0.3% | . | . | 50.1µM*
COc1cc2c(cc1O)C[C@H]1c3c(cc(O)c(OC)c3-2)CCN1C | -7.3% | -8.2% | -4.8%[25.9 µM] | -14.3%[21.4 µM] | -24.6%
CC(=O)O[C@H]1CC[C@@]2(C)C(=CC[C@@H]3[C@H]2CC[C@]2(C)C(=O)CC[C@H]32)C1 | . | . | -6.4%[25.9 µM] | 2.9%[21.4 µM] | .
CC(C(O)c1ccccc1)N(C)CCn1cnc2c1c(=O)n(C)c(=O)n2C (centres undefined) | -2.2% | 1.6% | i | -5.5% | 7.2%
COc1cc2c(cc1O)-c1c(O)c(OC)cc3c1[C@H](C2)N(C)CC3 | . | . | -22.4% | -12.4% | .
O=C1NC(=O)C(=Cc2ccc(-c3ccccc3[N+](=O)[O-])o2)C(=O)N1 | . | ? | -4.5% | -1.0% | ?
N.N.N.N.N.N.N.N.N.N.N.N.N.N.O.O.[Cl-].[Cl-].[Cl-].[Cl-].[Cl-].[Cl-].[Ru].[Ru].[Ru] | . | . | 14.1µM* | . | .
Oc1cc(O)c2c(c1)OC(c1cc(O)c(O)c(O)c1)C(O)C2 (centres undefined) | . | . | 35.5µM* | -27.3% | .
Cc1cc(OCC(=O)N2CCC(C(=O)NCC(C)C)CC2)c2c3c(c(=O)oc2c1)CCCC3 | . | 2.6% | . | 0.3% | 1.9%
CC(NCc1ccc(Cl)cc1)C(O)c1ccccc1 (centres undefined) | 7.1% | -4.8% | -6.3% | 4.6% | -17.6%
SMILES | L3MBTL1 block | WRN inhibitor | RECQ1 helicase | BLM inh | FEN1 inhibitor
COC(=O)C1=Nc2ccccc2/C1=C\c1c(O)n(-c2cc(OC)ccc2OC)c(=O)[nH]c1=O | 7.8% | 50.1µM* | ? | -8.3% | -16.3%
O=C(OC1Cc2c(O)cc(O)cc2OC1c1cc(O)c(O)c(O)c1)c1cc(O)c(O)c(O)c1 (centres undefined) | . | . | 1.58µM* | ? | .
O=C1NC(=O)N(c2ccccc2)C(=O)/C1=C\c1ccc([N+](=O)[O-])o1 | 3.16µM* | . | -25.5% | 35.1% | .
CCCCC/C=C\C/C=C\CCCCCCCC(=O)NCCO | . | . | -1.6% | 7.6% | .
Cc1cccc(N2C(=O)NC(=O)/C(=C/c3cc4c(cc3[N+](=O)[O-])OCO4)C2=O)c1 | . | 50.1µM* | -0.3% | -0.4% | -32.8%
NP(=O)(OCCCc1ccccc1)Oc1ccc(Cl)cc1 (centres undefined) | 14.1µM* | -0.6% | . | -2.6% | 7.6%
CN1C(=O)NC(=O)/C(=C\c2ccc([N+](=O)[O-])o2)C1=O | 10µM* | 25.1µM* | i | 22.5% | 15.8µM*
CCOc1ccc(N2C(=O)/C(=C/c3ccco3)C(=O)NC2=S)cc1 | -8.0%[2.29 µM] | 11.2µM* | . | ? | ?
O=C1NC(=S)N(c2ccccc2F)C(=O)/C1=C\c1cccs1 | 2.4% | 50.1µM* | ? | 4.1% | -6.1%
O=[N+]([O-])c1ccc([As](=O)(O)O)cc1 | . | . | . | 3.1% | .
O=[N+]([O-])c1cc(-c2ccc([As](=O)(O)O)cc2)ccc1[As](=O)(O)O | 22.4µM* | . | -4.0% | -3.7% | .
O=C(O[C@@H]1Cc2c(O)cc(O)cc2O[C@@H]1c1cc(O)c(O)c(O)c1)c1cc(O)c(O)c(O)c1 | . | . | 3.16µM* | -4.9% | .
Cn1c(=O)c2c(nc(N/N=C/c3c(O)n(-c4ccccc4)c(=S)[nH]c3=O)n2C)n(C)c1=O | 9.0% | -23.4%[57.1 µM] | -8.1% | 2.0% | 3.4%
CCc1ccccc1N1C(=O)/C(=C/c2ccc(N3CCN(C)CC3)o2)C(=O)NC1=S | -2.2% | 50.1µM* | -11.8% | -7.9% | ?
Cc1c(F)c(F)c(COC(=O)C2C(/C=C(\Cl)C(F)(F)F)C2(C)C)c(F)c1F (centres undefined) | . | . | 0.1% | 0.2% | .
C#CCOCCOCCOCCNc1nc(N2CCN(C(=O)CCCCCCCCCCNC(=O)[C@H]([C@@H](C)CC)n3cc(CCCCN=C(N)N)nn3)CC2)nc(N2CCN(C(=O)CCCCCCCCCCNC(=O)[C@H](CO)n3cc(CCCCCN)nn3)CC2)n1 | -8.6% | 22.4µM* | . | . | 25.1µM*
O=C1NC(=S)NC(=O)C1=Cc1c(Cl)cccc1Cl | . | 56.2µM* | . | . | 0.5%
O=C1NC(=O)C(=Cc2cc3c(cc2[N+](=O)[O-])OCO3)C(=O)N1 | -5.2% | 70.8µM* | 3.1% | -8.1% | 14.7%
CCC(=NCc1ccco1)c1c(O)n(-c2ccc(C)cc2)c(=O)[nH]c1=O | -4.3% | 4.1% | i | -0.8% | 4.4%
CCCCCCCC/C=C\CCCCCCCC(=O)OC[C@@H](COP(O)(O)=S)OC | . | . | 25.1µM* | ? | .
CNC(=O)O/N=C(\C)Cc1nnn(-c2cc(C)on2)n1 | 11.3% | -17.1% | -2.8% | -2.6% | 13.9%
Cc1ccccc1N1C(=O)/C(=C/c2ccco2)C(=O)NC1=S | . | . | . | 0.891µM* | .
CC(=NCc1ccc2c(c1)OCO2)c1c(O)n(Cc2ccccc2)c(=O)[nH]c1=O | -5.6% | -12.0% | -1.8% | -6.6% | 1.2%
C[C@@]12CC[C@H](O)C[C@@H]1CC[C@H]1[C@H]2CC[C@@]2(C)[C@@H](C3=CC(=O)OC3)CC[C@]12O | . | . | -1.8%[25.9 µM] | 3.4%[21.4 µM] | .
